Assay results published in PubChem BioAssay (EPA / NIEHS).
Results filed as inconclusive are left out. Calls of active or inactive are those of the source. Rule for the calls, unless noted: active = hit-call score of the fitted dose curve at least 0.9, where 1 is the maximum; inconclusive = response in the unintended direction; inactive = score below 0.9.

Experiments:
[1] = CEETOX_H295R_OHPREG_noMTC: CeeTox H295R High-throughput Steroidogenesis Assay for OH-Pregnenolone (OHPREG), maximum tolerated concentration (MTC) filtered results only (AID 2283912; active = hit-call score of the fitted dose curve at least 0.9, where 1 is the maximum; inactive = score below 0.9); conditions: actives raise or lower the signal
In short: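 Steroidogenesis in H295R cells (OECD 456, modified): after 48 h forskolin priming and 48 h chemical treatment, secreted 17alpha-hydroxypregnenolone is measured by HPLC-MS/MS. Activity is fitted in both directions against DMSO; concentrations are not filtered by MTT-based MTC.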

[2] = CEETOX_H295R_OHPROG_noMTC: CeeTox H295R High-throughput Steroidogenesis Assay for OH-Progesterone (OHPROG), maximum tolerated concentration (MTC) filtered results only (AID 2283914; active = hit-call score of the fitted dose curve at least 0.9, where 1 is the maximum; inactive = score below 0.9); conditions: actives raise or lower the signal
In short: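 Forskolin 10 uM, 48 h prestim → test cmpd in DMSO (0.1% final), 48 h → medium MTBE extraction → LC-MS/MS quant of 17alpha-OH-progesterone. Bidirectional fit vs DMSO; no MTT-based MTC filtering.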

[3] = CEETOX_H295R_ANDR_noMTC: CeeTox H295R High-throughput Steroidogenesis Assay for Androstenedione (ANDR), maximum tolerated concentration (MTC) filtered results only (AID 2283915; active = hit-call score of the fitted dose curve at least 0.9, where 1 is the maximum; inactive = score below 0.9); conditions: actives raise or lower the signal
In short: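 H295R cells, passage 10 or below, prestimulated 48 h with 10 uM forskolin, then exposed 48 h to chemical in 0.1% DMSO. Medium androstenedione extracted with MTBE, quantified by HPLC-MS/MS; concentrations not MTC-filtered; bidirectional fit versus DMSO.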

[4] = CEETOX_H295R_PROG_noMTC: CeeTox H295R High-throughput Steroidogenesis Assay for Progesterone (PROG), maximum tolerated concentration (MTC) filtered results only (AID 2283920; active = hit-call score of the fitted dose curve at least 0.9, where 1 is the maximum; inactive = score below 0.9); conditions: actives raise or lower the signal
In short: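 H295R cells; forskolin 10 uM x 48 h prestim; test cpd 48 h, 0.1% DMSO final; media progesterone via LC-MS/MS; bidirectional fit vs DMSO; no MTT-based MTC filter applied.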

[5] = CEETOX_H295R_TESTO_noMTC: CeeTox H295R High-throughput Steroidogenesis Assay for Testosterone (TESTO), maximum tolerated concentration (MTC) filtered results only (AID 2283924; active = hit-call score of the fitted dose curve at least 0.9, where 1 is the maximum; inactive = score below 0.9); conditions: actives raise or lower the signal
Experimental: CEETOX_H295R is a cell-based, multiplexed-readout assay that uses H295R, a human adrenal gland cell line, with measurements taken at 48 hours after chemical dosing in a 96-well plate.CEETOX_H295R_TESTO_noMTC is one of 12 assay component(s) measured or calculated from the CEETOX_H295R assay (11 hormones and 1 viability assay). It is designed to make measurements of hormone induction, a form of inducible reporter, as detected with absorbance signals by HPLC-MS-MS technology. The concentrations for these components have not been pre-filtered for the maximum tolerated concentration (MTC) based on the MTT assay (_noMTC).Data from the assay component CEETOX_H295R_TESTO_noMTC was analyzed into 1 assay endpoint. This assay endpoint, CEETOX_H295R_TESTO_noMTC, was analyzed with bidirectional fitting relative to DMSO as the negative control and baseline of activity. […]
Cell culture and media preparation procedures were conducted in accordance with OECD Test No. 456 guidelines, with minor modifications. […] For steroid quantification, media samples were shipped to OpAns, LLC (Durham, NC) on dry ice, and samples were thawed to room temperature prior to liquid-liquid extraction. […] Steroid hormones were separated by HPLC, eluted using a reverse phase C18 gradient with electrospray positive ionization, followed by quantification by tandem mass spectrometry (MS/MS). […]

PGR (gene 5241) [6] = biological target: PGR (gene 5241) (UniProt P06401); experiment: TOX21_PR_BLA_Followup_Agonist_ratio: Tox21 HEK293 Progesterone Receptor (PR) Agonism Beta-lactamase Follow-Up Assay, Ratio (AID 2283933)
Chain of PGR (gene 5241) (P06401 whole entry, looked up, the tested form may be a part): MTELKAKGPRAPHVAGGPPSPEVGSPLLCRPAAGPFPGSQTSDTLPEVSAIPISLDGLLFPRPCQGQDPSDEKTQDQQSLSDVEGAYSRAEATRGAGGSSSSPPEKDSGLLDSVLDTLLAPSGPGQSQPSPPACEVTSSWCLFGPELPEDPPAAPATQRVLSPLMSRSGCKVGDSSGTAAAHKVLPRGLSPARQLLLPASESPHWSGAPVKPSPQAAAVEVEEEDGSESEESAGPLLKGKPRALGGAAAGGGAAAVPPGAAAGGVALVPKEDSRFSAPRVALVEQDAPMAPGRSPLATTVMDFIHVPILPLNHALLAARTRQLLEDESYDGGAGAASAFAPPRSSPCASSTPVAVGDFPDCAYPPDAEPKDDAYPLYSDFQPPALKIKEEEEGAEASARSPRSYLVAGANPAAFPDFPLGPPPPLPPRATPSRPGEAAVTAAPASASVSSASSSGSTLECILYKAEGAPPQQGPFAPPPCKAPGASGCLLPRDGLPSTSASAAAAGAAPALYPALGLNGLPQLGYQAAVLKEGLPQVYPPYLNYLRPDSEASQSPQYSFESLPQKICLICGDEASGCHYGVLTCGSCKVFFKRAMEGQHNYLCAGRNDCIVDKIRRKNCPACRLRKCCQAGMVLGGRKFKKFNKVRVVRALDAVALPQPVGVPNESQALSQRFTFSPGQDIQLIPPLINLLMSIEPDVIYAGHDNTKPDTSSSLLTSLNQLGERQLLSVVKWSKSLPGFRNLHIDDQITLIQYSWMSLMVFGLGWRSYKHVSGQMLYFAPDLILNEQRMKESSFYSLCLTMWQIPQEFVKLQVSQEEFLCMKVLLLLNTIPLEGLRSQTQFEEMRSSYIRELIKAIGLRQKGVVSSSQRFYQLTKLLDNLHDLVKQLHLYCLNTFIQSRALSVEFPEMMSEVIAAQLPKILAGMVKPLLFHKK
In short: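 PR-UAS-bla HEK293T cells (GAL4-UAS beta-lactamase reporter) in medium with 2% charcoal-stripped FBS received compounds after 6 hr at 37C, then incubated 16 hr. LiveBLAzer FRET substrate added, 2 hr room temperature; cleaved/uncleaved (ch2/ch1) ratio fitted upward versus DMSO.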

PGR (gene 5241) [7] = biological target: PGR (gene 5241) (UniProt P06401); experiment: TOX21_PR_BLA_Followup_Antagonist_ratio: Tox21 HEK293 Progesterone Receptor (PR) Antagonism Beta-lactamase Follow-Up Assay, Ratio (AID 2283934)
In short: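 PR-UAS-bla HEK293T cells in medium with 2% charcoal-stripped FBS were treated with compounds plus 1 nM (final) promegestone (R5020) for 16 hr at 37C. LiveBLAzer B/G FRET substrate was then added for 2 h at room temperature; signal is cleaved/uncleaved substrate ratio versus DMSO.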

[8] = TOX21_PR_BLA_Followup_Agonist_viability: Viability Assessment in the Tox21 HEK293 Progesterone Receptor (PR) Agonism Beta-lactamase Follow-Up Assay (AID 2283935);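 note: signal loss means lower viability so actives are cytotoxic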
In short: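 PR-UAS-bla HEK293T cells in 2% charcoal-stripped FBS medium, compound added after 6 hr plating, 16 hr at 37C/5% CO2. After bla FRET read, CellTiter-Glo added; luminescence read after 30 min at room temperature; signal loss marks cytotoxicity.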

[9] = TOX21_PR_BLA_Followup_Antagonist_viability: Viability Assessment in the Tox21 HEK293 Progesterone Receptor (PR) Antagonism Beta-lactamase Follow-Up Assay (AID 2283936);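 note: hits lower the luminescence signal meaning cytotoxicity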
In short: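 PR-UAS-bla HEK293T cells (3,000/well, 2% charcoal-stripped FBS) given compound plus R5020 agonist, 16 h at 37C. CellTiter-Glo added after bla read, 30 min at room temperature; luminescence loss indicates cytotoxicity.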

Measured: AC50

CCCCOC(=O)c1ccccc1C(=O)O
inactive: [1] | [2] | [3] | [4] | [5]

CCC(=O)Nc1ccc(Cl)c(Cl)c1
inactive: PGR (gene 5241) [6] | PGR (gene 5241) [7] | [8] | [9]

CCOP(=S)(OCC)Oc1ccc([N+](=O)[O-])cc1
inactive: [8] | [9]
active: PGR (gene 5241) [7] 3.78 µM
